Measured values taken from PubChem BioAssay.
Active and inactive are the calls of the source.

Experiments:
[1] = test system: Plasmodium falciparum Sir2 (PF13_0152, Sir2A); test: pfSir2 binders on small-molecule microarrays, primary screen, biochemical, small-molecule microarray, 635 nm fluorescence (AID 1098); details: small-molecule microarray binding, fluorescence 635 nm; higher = more signal;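 note: score merges spot fluorescence intensity with its signal-to-noise ratio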
[2] = small-molecule microarray binders of probe aDKK1, primary screen, biochemical, biotinylated probe, 635/667 nm fluorescence (AID 1099); details: higher = more signal;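 note: score merges 667nm spot fluorescence with signal to noise across triplicate slides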
[3] = small-molecule microarray binders of probe aCHRDL2, primary screen, biochemical, biotinylated probe, 635/667 nm fluorescence (AID 1100); details: higher = more signal
[4] = splicing luciferase reporter signal modulators, primary screen, spliceosome inhibition project, cell-based, HEK293, splice +/- reporter (AID 1101); details: luminescence, 24 h, higher = more signal, called active from +8 up or from −8 down;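 note: HEK293 cells carrying a splicing-competent luciferase reporter gene; test concentration not given here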
[5] = target: Fibroblast growth factor 10 (Homo sapiens) (UniProt O15520); test: FGF10 binders on small-molecule microarrays, primary screen, biochemical, small-molecule microarray, 635 nm fluorescence (AID 1102); details: FGF10 binding, fluorescence 635 nm, higher = more signal
Fibroblast growth factor 10 (Homo sapiens), sequence (O15520 whole entry, looked up): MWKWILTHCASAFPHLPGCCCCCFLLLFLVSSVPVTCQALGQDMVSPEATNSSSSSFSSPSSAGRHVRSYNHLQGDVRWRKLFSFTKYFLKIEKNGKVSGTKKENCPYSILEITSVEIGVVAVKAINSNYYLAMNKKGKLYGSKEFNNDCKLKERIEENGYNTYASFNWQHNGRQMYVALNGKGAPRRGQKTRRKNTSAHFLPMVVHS

[6] = test system: glycogen synthase kinase-3 (GSK3A per assay name; protocol says GSK3B); test: GSK3 binders on small-molecule microarrays, primary screen, biochemical, small-molecule microarray, 635 nm fluorescence, GSK3A (AID 1103); details: small-molecule microarray binding, fluorescence 635 nm; higher = more signal; note: the record names both GSK3A and GSK3B
[7] = target: Epidermal growth factor receptor (Homo sapiens) (UniProt P00533); test: EGFR binders on small-molecule microarrays, primary screen, biochemical, small-molecule microarray, 635 nm fluorescence (AID 1104); details: EGFR binding, higher = more signal;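 note: score merges 667 nm emission intensity with spot signal to noise over triplicate slides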
Epidermal growth factor receptor (Homo sapiens), sequence (P00533 whole entry, looked up): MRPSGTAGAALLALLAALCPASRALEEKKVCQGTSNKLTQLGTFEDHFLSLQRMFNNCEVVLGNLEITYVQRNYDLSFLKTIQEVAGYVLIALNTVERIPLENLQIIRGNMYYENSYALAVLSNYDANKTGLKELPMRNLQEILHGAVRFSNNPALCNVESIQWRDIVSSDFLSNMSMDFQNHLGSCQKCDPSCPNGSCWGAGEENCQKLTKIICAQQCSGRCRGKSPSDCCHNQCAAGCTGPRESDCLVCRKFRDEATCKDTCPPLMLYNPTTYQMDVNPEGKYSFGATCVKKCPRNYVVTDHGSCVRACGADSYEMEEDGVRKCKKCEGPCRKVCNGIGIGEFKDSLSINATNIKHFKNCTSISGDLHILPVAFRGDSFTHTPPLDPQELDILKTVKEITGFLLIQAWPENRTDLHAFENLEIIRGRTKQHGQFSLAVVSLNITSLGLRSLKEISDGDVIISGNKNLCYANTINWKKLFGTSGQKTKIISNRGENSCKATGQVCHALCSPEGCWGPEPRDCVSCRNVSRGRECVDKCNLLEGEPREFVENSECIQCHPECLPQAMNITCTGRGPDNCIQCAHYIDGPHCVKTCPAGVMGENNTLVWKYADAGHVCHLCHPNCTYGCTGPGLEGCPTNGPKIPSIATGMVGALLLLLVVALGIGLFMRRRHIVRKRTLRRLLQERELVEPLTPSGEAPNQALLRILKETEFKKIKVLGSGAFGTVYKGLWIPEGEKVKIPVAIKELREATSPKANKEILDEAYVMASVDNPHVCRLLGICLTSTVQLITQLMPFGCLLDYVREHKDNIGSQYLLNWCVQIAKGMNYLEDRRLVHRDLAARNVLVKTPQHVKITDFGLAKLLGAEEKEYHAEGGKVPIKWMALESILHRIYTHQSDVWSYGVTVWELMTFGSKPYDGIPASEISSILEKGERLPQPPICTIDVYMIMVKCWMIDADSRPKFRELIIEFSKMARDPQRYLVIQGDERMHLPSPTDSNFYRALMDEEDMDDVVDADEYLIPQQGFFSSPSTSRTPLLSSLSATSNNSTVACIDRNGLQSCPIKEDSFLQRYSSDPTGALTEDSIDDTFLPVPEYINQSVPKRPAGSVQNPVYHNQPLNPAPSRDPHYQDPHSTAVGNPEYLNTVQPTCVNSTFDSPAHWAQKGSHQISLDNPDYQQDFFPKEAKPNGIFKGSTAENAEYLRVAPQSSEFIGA

[8] = target: Follistatin-related protein 3 (Homo sapiens) (UniProt O95633); test: FSTL3 binders on small-molecule microarrays, primary screen, biochemical, small-molecule microarray, 635 nm fluorescence (AID 1105); details: FSTL3 binding, higher = more signal;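 note: score merges emission near 667 nm and signal to noise per printed spot across three slides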
Follistatin-related protein 3 (Homo sapiens), sequence (O95633 whole entry, looked up): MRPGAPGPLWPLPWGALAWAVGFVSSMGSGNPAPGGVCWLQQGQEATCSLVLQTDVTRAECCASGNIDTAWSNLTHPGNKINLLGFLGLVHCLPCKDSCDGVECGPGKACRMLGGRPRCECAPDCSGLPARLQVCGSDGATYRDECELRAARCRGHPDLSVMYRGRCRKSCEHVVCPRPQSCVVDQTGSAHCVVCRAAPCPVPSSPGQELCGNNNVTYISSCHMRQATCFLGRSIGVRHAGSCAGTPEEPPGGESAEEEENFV

[9] = target: Dickkopf-related protein 1 (Homo sapiens) (UniProt O94907); test: DKK1 binders on small-molecule microarrays, primary screen, biochemical, small-molecule microarray, 635 nm fluorescence scan (AID 1106); details: DKK1 binding, higher = more signal;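 note: score merges emission near 667 nm with signal to noise over three replicate slides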
Dickkopf-related protein 1 (Homo sapiens), sequence (O94907 whole entry, looked up): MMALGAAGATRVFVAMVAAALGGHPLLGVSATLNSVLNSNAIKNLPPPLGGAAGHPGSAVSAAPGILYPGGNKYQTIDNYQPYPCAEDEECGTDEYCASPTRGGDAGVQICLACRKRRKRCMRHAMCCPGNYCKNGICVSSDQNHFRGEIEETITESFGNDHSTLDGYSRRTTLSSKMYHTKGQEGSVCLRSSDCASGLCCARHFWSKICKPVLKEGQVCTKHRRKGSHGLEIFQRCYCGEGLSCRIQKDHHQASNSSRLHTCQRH

[10] = test system: Inhibin beta A chain (activin A); test: INHBA (activin A) binders on microarrays, primary screen, biochemical, small-molecule microarray, 635 nm fluorescence scan (AID 1107); details: small-molecule microarray binding, higher = more signal;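 note: mouse activin A protein probed at 4.33 µg/mL on printed slides; score merges bound-protein fluorescence near 667 nm with spot signal-to-noise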
[11] = test system: Human papillomavirus type 1a protein E7 (residues 44-93); test: HPV1a E7 fragment binders on microarrays, primary screen, biochemical, small-molecule microarray, residues 44-93, 635 nm fluorescence (AID 1108); details: small-molecule microarray binding, fluorescence 635 nm; higher = more signal;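 note: E7 fragment applied at 1 µg/mL in TBST for 1 h at 4 C; score combines spot fluorescence with its signal to noise ratio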
[12] = modulators of HCV replicon luciferase signal, primary screen, HCV replication inhibitor project, Huh7 cells, luciferase reporter (AID 1109); details: 48 h, higher = more signal;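 note: huh7 hepatoma cells harbouring a luciferase neomycin HCV replicon reporter; luciferase luminescence as measure of HCV replicon replication; test concentration not given here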
[13] = target: Left-right determination factor 2 (Homo sapiens) (UniProt O00292); test: LEFTY2 binders on small-molecule microarrays, primary screen, biochemical, small-molecule microarray, 635 nm fluorescence scan (AID 1110); details: LEFTY2 binding, higher = more signal
Left-right determination factor 2 (Homo sapiens), sequence (O00292 whole entry, looked up): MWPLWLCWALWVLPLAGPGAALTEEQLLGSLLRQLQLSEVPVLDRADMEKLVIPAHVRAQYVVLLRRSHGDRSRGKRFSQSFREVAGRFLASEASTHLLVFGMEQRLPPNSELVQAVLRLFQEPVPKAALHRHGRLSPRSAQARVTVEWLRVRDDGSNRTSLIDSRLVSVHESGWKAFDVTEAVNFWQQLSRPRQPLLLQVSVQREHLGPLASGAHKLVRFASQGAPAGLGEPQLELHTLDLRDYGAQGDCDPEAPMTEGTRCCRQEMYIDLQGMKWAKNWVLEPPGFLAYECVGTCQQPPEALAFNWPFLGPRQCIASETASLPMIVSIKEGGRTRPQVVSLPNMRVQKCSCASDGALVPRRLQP

[14] = target: Calmodulin-1 (Homo sapiens) (UniProt P0DP23); test: CALM1 binders on microarrays, EGTA buffer, profiling panel, biochemical, small-molecule microarray, Cy5-labelled CALM1 (AID 1111); details: Cy5-CALM1 binding fluorescence, higher = more signal;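 note: labelled calmodulin applied in Tris saline Tween buffer holding calcium plus EGTA and DTT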
[15] = target: Calmodulin-1 (Homo sapiens) (UniProt P0DP23); test: calcium-bound CALM1 binders on microarrays, profiling panel, artefact control for SMM control-protein annotation, biochemical, small-molecule microarray, Cy5-labelled CALM1, plus calcium (AID 1112); details: Cy5-CALM1 binding fluorescence, higher = more signal;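 note: score merges spot fluorescence with signal to noise from triplicate slides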
[16] = small-molecule microarray binders of probe aWnt5a, primary screen, biochemical, biotinylated probe, 635/667 nm fluorescence (AID 1113); details: higher = more signal;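 note: score merges 667 nm fluorescence intensity with signal-to-noise per printed feature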
[17] = small-molecule microarray binders of probe aShh, primary screen, biochemical, biotinylated probe, 635/667 nm fluorescence (AID 1114); details: higher = more signal;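 note: probe is biotin-labelled aShh protein from a stem cell growth factor screen; measures binding of labelled protein to compounds printed on the slide; score merges feature fluorescence at 667 nm with signal-to-noise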
[18] = small-molecule microarray binders of probe aNog, primary screen, biochemical, biotinylated probe, 635/667 nm fluorescence (AID 1115); details: higher = more signal;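 note: probe is biotinylated aNog protein used at 0.15 µg/mL for 1 h at 4 C; z-score combines 667 nm fluorescence of each spot with its signal to noise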
[19] = target: Torsin-1A-interacting protein 1 (Homo sapiens) (UniProt Q5JTV8); test: LAP1 binders from COS7 cell lysate, primary screen, small-molecule microarray, 635/667 nm fluorescence (AID 1116); details: COS7-hLAP1 lysate binding, 635 nm fluorescence, higher = more signal
Torsin-1A-interacting protein 1 (Homo sapiens), sequence (Q5JTV8 whole entry, looked up): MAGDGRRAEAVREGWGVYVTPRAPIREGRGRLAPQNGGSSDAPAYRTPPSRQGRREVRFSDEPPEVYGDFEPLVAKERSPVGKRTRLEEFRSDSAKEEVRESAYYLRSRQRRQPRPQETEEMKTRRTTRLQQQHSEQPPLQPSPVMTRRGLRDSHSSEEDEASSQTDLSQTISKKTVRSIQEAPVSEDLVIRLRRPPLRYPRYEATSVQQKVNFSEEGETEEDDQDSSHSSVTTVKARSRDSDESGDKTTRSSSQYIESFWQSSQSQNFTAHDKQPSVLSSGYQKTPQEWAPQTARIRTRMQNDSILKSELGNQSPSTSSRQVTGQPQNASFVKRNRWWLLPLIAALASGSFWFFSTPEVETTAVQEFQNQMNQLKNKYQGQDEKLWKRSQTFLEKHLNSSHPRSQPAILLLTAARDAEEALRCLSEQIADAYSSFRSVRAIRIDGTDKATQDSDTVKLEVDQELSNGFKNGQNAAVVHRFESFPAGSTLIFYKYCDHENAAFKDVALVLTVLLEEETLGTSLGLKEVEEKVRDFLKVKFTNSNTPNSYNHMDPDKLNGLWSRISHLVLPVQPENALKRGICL

[20] = target: Alpha-bungarotoxin (Bungarus multicinctus) (UniProt P60615); test: alpha-bungarotoxin binders on microarray, profiling panel, artefact control for SMM control protein annotation, biochemical, small-molecule microarray, Alexa647 label, 635/667 nm fluorescence (AID 1117); details: alpha-BTX-A647 binding fluorescence, higher = more signal
Alpha-bungarotoxin (Bungarus multicinctus), sequence (P60615 whole entry, looked up): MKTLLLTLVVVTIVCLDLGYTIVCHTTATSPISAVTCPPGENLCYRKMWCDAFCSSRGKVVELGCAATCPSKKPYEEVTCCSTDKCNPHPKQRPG

Compound | composite z-score [1] | composite z-score [2] | composite z-score [3] | z-score [4] | composite z-score [5] | composite z-score [6] | composite z-score [7] | composite z-score [8] | composite z-score [9] | composite z-score [10] | composite z-score [11] | z-score [12] | composite z-score [13] | composite z-score [14] | composite z-score [15] | composite z-score [16] | composite z-score [17] | composite z-score [18] | composite z-score [19] | composite z-score [20]
CC(C)(C)OC(=O)CC[C@]1(C(N)=O)COC(c2ccc(OCCCO)cc2)=N1 | 0.755 | 1.59 | 1.38 | -0.337 (inactive) | 1.34 | 0.977 | -0.395 | 0.278 | -0.385 | 0.976 | 0.0119 | -0.518 | -0.471 | 2.68 | 1.42 | 0.131 | 0.591 | 1.7 | 2.08 | 1.64
CCOC(=O)CCN1C(=O)[C@H]2[C@H]3[C@H](O)[C@H](O)CC(=NOC[C@@H](O)COCc4ccco4)[C@@H]3CC[C@H]2C1=O | 0.0645 | 0.587 | 0.437 | 0.395 (inactive) | -0.133 | -0.412 | -0.0138 | -0.295 | -0.144 | 0.383 | 0.201 | 0.395 | -0.157 | 0.2 | 0.369 | -0.0462 | -0.223 | -0.0381 | 0.657 | 0.557
COC(=O)CC=C[C@H](C)[C@H](CO)NS(=O)(=O)c1ccc(C)cc1 | 0.227 | -0.397 | -0.707 | 0.636 (inactive) | 0.62 | 0.252 | 0.573 | 0.48 | 0.987 | -0.273 | 0.144 | -0.763 | 0.703 | -0.756 | -0.624 | -0.124 | -0.117 | -0.0094 | 0.729 | 0.219
COC(=O)[C@@]1(Cc2ccc(F)cc2)[C@@H]2C(=CC(=O)[C@H]2CC(=O)C(=O)N(C)C)CN1C(=O)c1ccccc1 | 0.346 | 1.31 | 0.921 | -1.17 (inactive) | 0.625 | 1.29 | -0.0946 | 1.06 | -0.251 | 0.637 | 1.46 | -2.09 | 0.45 | 1.98 | 1.21 | 0.0839 | 1.21 | 0.896 | 1.52 | 0.954
COC(=O)[C@H]1COC(c2ccc(OCCCO)cc2)=N1 | 1.16 | 0.378 | 1.07 | -0.19 (inactive) | -0.13 | -0.882 | -0.2 | -0.576 | -0.59 | 1.04 | -1.8 | 0.592 | -0.365 | -0.545 | 0.662 | 0.0108 | -0.276 | 0.221 | 1.94 | -0.373
COc1ccc(O[C@H]2C=C[C@@H](c3ccccc3)O[C@@H]2COC(=O)CCC(C)=NOC(C)CN2CCCCc3nc(C)c(C)cc32)cc1 (stereo not given in full) | 1.42 | -0.0789 | 0.208 | -0.665 (inactive) | -0.154 | -0.86 | -0.457 | -0.106 | -0.0649 | 1.36 | 0.36 | -0.239 | -0.106 | -0.959 | -0.203 | -0.157 | -0.138 | -0.158 | 0.168 | -0.47
